Bfl-1 Bim block = inhibitors of Bim binding to Bfl-1, primary screen, biochemical, multiplexed, bead-based flow cytometry | Bcl-2-related protein A1 (Homo sapiens), Q16548 | Bim-Bfl-1 binding inhibition | inhibition, % at 10 µM | hit rate 0.12% among 190,000;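 further: 0% = wells without compound plus tracer and 100% = blocker peptide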
Target sequence (Q16548 whole entry, looked up): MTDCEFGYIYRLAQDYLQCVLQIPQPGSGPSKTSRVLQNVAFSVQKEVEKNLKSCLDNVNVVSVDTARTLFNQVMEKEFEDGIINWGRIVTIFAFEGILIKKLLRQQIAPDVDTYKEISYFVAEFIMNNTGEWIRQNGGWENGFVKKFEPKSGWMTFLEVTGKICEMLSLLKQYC
Bim-Bcl-XL = inhibitors of Bim-Bcl-XL binding, primary screen, biochemical, multiplexed, bead flow cytometry, human Bcl-XL; Bim peptide-Bcl-XL binding, fluorescence; inhibition, % at 10 µM; hit rate 0.04% among 190,000; AID 1007, 2008
Target sequence (Q07817 whole entry, looked up): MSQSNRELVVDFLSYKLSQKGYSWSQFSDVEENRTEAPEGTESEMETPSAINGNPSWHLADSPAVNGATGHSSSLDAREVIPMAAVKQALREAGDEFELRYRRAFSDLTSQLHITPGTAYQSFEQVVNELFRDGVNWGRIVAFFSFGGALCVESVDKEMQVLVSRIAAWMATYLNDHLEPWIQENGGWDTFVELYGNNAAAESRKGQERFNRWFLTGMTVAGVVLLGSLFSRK
Bim-Bcl-B = inhibitors of Bim-Bcl-B binding, primary screen, biochemical, multiplexed, human Bcl-2 family | bead-based flow cytometry, Bim peptide-Bcl-B binding | Bcl-2-like protein 10 (Homo sapiens), Q9HD36 | inhibition, % at 10 µM | hit rate 0.073% among 190,000;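 further: 0% = tracer peptide without compound and 100% = reference inhibitor peptide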
Wee1 stabilizer = Wee1 degradation inhibitors, primary screen, cell-based, HeLa, Wee1K328M-luciferase, luminescence; Wee1-like protein kinase (Homo sapiens), P30291; HeLa Luc-Wee1K328M stability; 100% = proteasome inhibitor MG132 effect; reporter increase, % at 5 µM; hit rate 1.2% among 220,000; AID 1321, 2008;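 active means activation above the mean of all tested compounds plus 3 SD, set per screening run, cut at about 8.8% in these data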;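 further: cells exposed to compound for 20 h before luminescence read; 0% = DMSO alone and 100% = MG132 at 30 µM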
Bcl-2 Bim block = inhibitors of Bim-Bcl-2 binding, primary screen, biochemical, multiplexed, human Bcl-2 family | Apoptosis regulator Bcl-2 (Homo sapiens), P10415 | Bead-based flow cytometry, Bim peptide-Bcl-2 binding | hit rate 0.06% among 190,000 | AID 950, 2007 | inhibition, % at 10 µM; in the data active means inhibition above about 40%;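 further: 0% = no compound wells with probe peptide and 100% = reference peptide inhibitor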
Bcl-W Bim block = inhibitors of Bim binding to Bcl-W, primary screen, biochemical, multiplexed, bead-based flow cytometry | Bim peptide-Bcl-W binding | AID 952, 2007 | inhibition, % at 10 µM | hit rate 0.02% among 190,000;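 further: 0% = bound tracer without compound and 100% = peptide blocker; higher means less fluorescent Bim peptide bound to Bcl-W beads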
Bim-Bcl-XL DR = Bim-Bcl-XL interaction inhibitors, hit retest, confirmation, biochemical, dose response, multiplexed, HTS hits. shares compounds with Bfl-1 Bim block. bead-based flow cytometry, Bim-Bcl-XL binding. inhibition of binding at 100 µM. 40 tested, under 10 active; call rule not given here
Numbers without * were called inactive; / = not tested or not shown. Sampled rows, rich in hits. Any-hit rate of the full collection: about 1.4%. Unless noted, no stated cut-off is given here; in the data, active means inhibition above about 40%.

SMILES	Bfl-1 Bim block	Bim-Bcl-XL	Bim-Bcl-B	Wee1 stabilizer	Bcl-2 Bim block	Bcl-W Bim block	others
Cc1ccc(CN2CCNC(=O)C2CC(=O)NCCCn2ncc3ccccc32)o1 (stereo not drawn)	-9	-4	-5	15*	-1	-2
CCN1C(=O)/C(=C\C=C2/C=CC=CN2CC)SC1=S	21	0	-6	2	7	3	Bim-Bcl-XL DR=-1.7
CCOC(=O)c1cn(-c2c(C)n(C)n(-c3ccccc3)c2=O)c2c(F)c(F)c(F)cc2c1=O	/	/	/	-2	/	/
Cc1nn(C)cc1CNC(=O)Nc1ccc(Cl)c(Cl)c1	-14	-3	-8	2	-12	-1
CNC(=S)Nc1ccc2[nH]c(=O)[nH]c2c1	0	-1	-4	2	2	0
Cc1ccc(C)n1NC(=O)c1ccccc1Cl	-16	-3	-9	0	-11	1
Cc1nn(-c2ccccc2)c(Cl)c1/C=C1\C(=O)N(C)C(=S)N1C	-3	-3	-7	-1	-3	-2
Cc1ccc(NC(=O)N2C(=O)C3(OCCO3)c3ccccc32)cc1	-1	0	-1	21*	-2	0
COc1ccccc1NC1=C(NC(C)=O)C(=O)c2ccccc2C1=O	42*	5	0	-2	9	18	Bim-Bcl-XL DR=4.7
CCOc1ccc(-c2ccc(SCC)nn2)cc1	-6	-1	-2	9.0*	0	0
C[C@H](NC(=O)OC(C)(C)C)C(=O)N/N=C/C1=Cc2ccccc2OC1	/	/	/	9.7*	/	/
CC1(c2ccccc2Cl)NC(=O)N(CC(=O)Nc2ccc3c(c2)OCO3)C1=O (stereo not drawn)	-5	-4	-1	0	-3	-1
CCN(CC)CCN(C(=O)c1cccc(N2C(=O)CCC2=O)c1)c1nc2cc3c(cc2s1)OCO3	-3	-2	1	4	-2	4
Fc1cccc(Cl)c1CNC(c1ccccc1)c1ccccc1	-13	-9	-6	9.1*	-5	-1
CCOC(=O)c1sc(NC(=S)NC(=O)C23CC4CC(CC(C4)C2)C3)cc1C	-7	-7	-9	9.4*	-5	-4
CC(=O)OC[C@H]1O[C@H](C/C=N/OC[C@@H](O)[C@H]2O[C@@H]3OC(C)(C)O[C@@H]3[C@H]2O)C=C[C@@H]1OC(C)=O	2	-3	-5	0	-3	-1
C1CCN(c2nc3nonc3nc2N2CCCCC2)CC1	-16	-9	-9	10*	-9	0
CCN(CC)c1ccc(NC(=O)COc2ccccc2C)cc1S(=O)(=O)Nc1ccccc1OC	38	-11	-32	-1	-5	0	Bim-Bcl-XL DR=-9.5
O=c1c2c(n3nnnc3n1Cc1ccccc1)-c1ccccc1CC21CCCC1	-9	-3	69*	0	-6	2	Bim-Bcl-XL DR=3.2
Cc1nc2c3ccccc3n(CCN3CCCCC3)c2s1	-10	-5	-9	1	-10	2
CCCC(=O)Nc1nc2ccc(NC(=O)c3ccc(Br)o3)cc2s1	-2	-1	-5	9.5*	0	-1
C[C@@H](C(=O)Nc1cccc(S(=O)(=O)N2CCOCC2)c1)N1C(=O)C2CC=CCC2C1=O (stereo partly drawn)	-4	0	0	0	0	-4
CC(=O)NC1C(=O)N=C(SC(C)C(=O)Nc2cccc(Cl)c2)NC1=O (stereo not drawn)	-3	0	-1	1	-3	0
CC(=O)c1cc2c(cc1NC(=O)CSc1nc3ccccc3[nH]1)OCO2	0	1	-2	9.8*	0	0
COc1cc(C(=O)Nc2cccc(-c3cn4cccnc4n3)c2)cc(OC)c1OC	-3	0	-1	3	-1	0
SMILES	Bfl-1 Bim block	Bim-Bcl-XL	Bim-Bcl-B	Wee1 stabilizer	Bcl-2 Bim block	Bcl-W Bim block	others
CCN1C(=O)/C(=C2/C=CC=CN2C)SC1=S	-13	-18	-5	-2	-8	0
COc1ccc(NC(=O)CN2CCC(n3c(C)nc4cc(F)ccc43)CC2)c(OC)c1	-2	-3	-4	-1	-4	-4
CC(=O)c1c(C(C)=O)c(C)n(NC(=O)c2ccccc2Cl)c1C	-1	0	0	9.2*	4	0
CC1=NNC(=O)C1CC(=O)N/N=C(\C)c1ccco1 (stereo not drawn)	-2	0	0	2	-3	-1
O=C(/C=C/c1ccc(-c2ccccc2[N+](=O)[O-])o1)c1ccccc1	15	0	-13	0	2	12	Bim-Bcl-XL DR=0.2
O=C(NCc1ccc2c(c1)OCO2)c1ccc2c(c1)OCCO2	-5	-4	-3	-4	-3	-1
CCn1cc(C2=NC(C)CO2)c2ccccc21 (stereo not drawn)	0	3	0	-1	0	0
O=C(CCN1C(=O)c2cccc3cccc(c23)C1=O)N1CCOCC1	-5	0	0	-1	-3	1
COc1ccc(OCC(O)CNC(=O)/C=C/c2cccc([N+](=O)[O-])c2)cc1 (stereo not drawn)	-4	-3	-2	-3	-1	1
COC(=O)C1C(c2ccc(N(C)C)cc2)C(C(=O)OC)S(=O)(=O)CS1(=O)=O (stereo not drawn)	-4	-2	-2	-2	-3	1
CN(CC(=O)NC1CCCc2ccccc21)S(=O)(=O)c1cccs1 (stereo not drawn)	-3	-3	-2	2	-1	0
Cc1cc(-c2cc(-c3ccc(Cl)cc3)nc(N)c2C#N)co1	40*	0	-1	2	0	4	Bim-Bcl-XL DR=6.2
CN(CCO)c1cc(Sc2nc3ccccc3s2)c2nonc2c1[N+](=O)[O-]	50*	1	5	0	6	9	Bim-Bcl-XL DR=-0.9
O=C(Oc1nsnc1N1CCCCC1)N1CCOCC1	3	-4	-2	8.9*	-3	-3
C=CS(=O)(=O)c1sc(Cl)c(N2CCOCC2)c1[N+](=O)[O-]	48*	6	10	-1	11	9	Bim-Bcl-XL DR=6.7
Cc1ccc(-c2cc(-c3ccc(C)o3)nc(N)c2C#N)cc1	/	20	/	0	85*	17	Bim-Bcl-XL DR=0.13
CC(c1ccccc1)n1c(-c2cccs2)nc2c(c(=O)c3ccccc3n2C)c1=O (stereo not drawn)	/	/	/	0	/	/
CCN(CC)C(=O)COC(=O)c1cc(-c2ccco2)nc2ccccc12	45*	2	0	3	16	11	Bim-Bcl-XL DR=5.6
Cc1noc(/C=C/c2cccs2)c1S(=O)(=O)N1CCC(C(=O)NCCCN2CCCC(C)C2)CC1 (stereo not drawn)	-5	-6	-2	9.2*	0	-3
O=C(CON=C1c2ccccc2-c2ccccc21)NC12CC3CC(CC(C3)C1)C2	4	-4	-7	-2	3	-3
COC(=O)c1cc2oc3ccccc3c2n1CC(=O)N1CCCc2ccccc21	-2	0	-6	-1	1	-1

Bioassay records deposited in PubChem BioAssay by several laboratories.
